Assay results as given in PubChem BioAssay (Tox21).
Records with an inconclusive call do not appear. Unmarked numbers belong to inactive results. Activity calls are given as the source filed them. Calls follow the shape of the dose curve; as a rule, active = well fitted cell-killing curve with a large enough effect in the repeat runs; inconclusive = weak or mixed curves, or effect the other way; inactive = flat fitted curve, though single readings scatter.

Test: qHTS RealTime-Glo MT Cell Viability Assay in HEK293 cells - 24 hour (AID 1224886); also: nearly all actives have a fitted effect of over 50% in size; as to activity change, negative = cytotoxicity: top concentration of the series differs between compounds
Details: RealTime-Glo luminescence; series mostly up to 76.8 µM; activity change, negative = cytotoxicity: at the top concentration
Description: National Center for Advancing Translational Sciences [NCATS]
NIH Chemical Genomics Center [NCGC]
U.S. Environmental Protection Agency [EPA]
National Institutes of Environmental Health Sciences [NIEHS]
National Toxicology Program [NTP]
U.S. Food and Drug Administration [FDA]
Measure of cell viability is critical in the cell-base assay. Analysis of cell viability is necessary for the characterization of cell responses to cytotoxic drugs and environmental stress. A RealTime-Glo MT Cell Viability Assay to monitor cell viability in real time of continues cell culture during 40 hours of compound treatment was used to screen Tox21 10K library compounds in Hek293 cells. The RealTime-Glo MT Cell Viability Assay is a nonlytic, homogeneous, bioluminescent method to measure cell viability in real time using a simple, plate-based method. The assay involves adding NanoLuc luciferase and a cell-permeant prosubstrate to cells in culture. Viable cells reduce the proprietary prosubstrate to generate a substrate for NanoLuc luciferase. This substrate diffuses from cells into the surrounding culture medium, where it is rapidly used by the NanoLuc Enzyme to produce a luminescent signal. The signal correlates with the number of viable cells, making the assay well suited for cytotoxicity studies.
Tox21 Assay Protocol Summary:
The mixture of Hek293 cell suspension and reagents were dispensed at 600cells/6 ul/well in 1536-well tissue culture treated black solid bottom plates using a Multidrop dispenser. After the assay plates were incubated at a 37 C/5% CO2 incubator for 5 hours, 23 nL of compounds dissolved in DMSO, positive and negative controls was transferred to the assay plate by a pintool work station. The plates were incubated at 37 C for 40 hours. The luminescence intensity were measured at 0h, 8h, 16h, 24h, 32h and 40h time points using ViewLux plate reader during compound treatment.
% is scaled to controls: 0 for no effect and ±100 for the full control effect; potency is read from the fitted curve at half-maximal effect.

| SMILES | activity change, negative = cytotoxicity | Potency |
| --- | --- | --- |
| C1=CCC(c2ccccc2)CC1 (stereo not given) | 8.02% |  |
| CN[C@@H]1[C@@H](O)[C@@H](O[C@@H]2[C@H](O)[C@H](O[C@H]3OC(CN)=CC[C@H]3N)[C@@H](N)C[C@H]2N)OCC1(C)O (stereo not given in full) | 0.539% [at 35.3 µM] |  |
| NCCc1ccn[nH]1 | 7.55% [at 35.3 µM] |  |
| CCCCC(CC)CNC(=O)CC(C)OC(=O)CCC(=O)O (stereo not given) | -0.957% [at 35.3 µM] |  |
| C1CCN2C[C@@H]3C[C@@H](CN4CCCC[C@@H]34)[C@H]2C1 | 0.894% [at 35.3 µM] |  |
| COc1ccc(/C=N/NC(=O)c2ccncc2)cc1OC | -5.39% [at 35.3 µM] |  |
| C=C(C)C(=O)OC1CC(C)CC(C)(C)C1 (stereo not given) | 4.86% |  |
| CC(CC(=O)O)CC(C)(C)C (stereo not given) | -0.617% |  |
| COC(/C=C(\C)CCC=C(C)C)OC | 0.73% |  |
| CC(Cl)COP(=O)(OCC(C)Cl)OCC(C)Cl (stereo not given) | -0.554% |  |
| SCCSCCS | 0.37% |  |
| CC(C)=CC(C)(C)C | 7.83% |  |
| Nc1cc(C(=O)O)ccc1Cl | 0.676% |  |
| C=CCCCCCCCCCCC | 4.16% [at 6.97 µM] |  |
| O=C1OC(=O)c2cc(Oc3ccc4c(c3)C(=O)OC4=O)ccc21 | 8.56% |  |
| O=S(=O)(O)CCO | -11.3% |  |
| O=c1[nH]c(=O)c2ccccc2o1 | 4.03% [at 35.3 µM] |  |
| CCCCCCCCCOCC1CO1 (stereo not given) | -18.4% |  |
| CCOc1ccc(NC(=O)OC(C)C)cc1OCC | -18.3% |  |
| Cc1ccc(C(=O)C(=O)O)cc1C | 3.69% [at 35.3 µM] |  |

| SMILES | activity change, negative = cytotoxicity | Potency |
| --- | --- | --- |
| CCCCC/C=C/CC(=O)OC | 1.32% |  |
| C/C=C(\C)C(=O)OCC/C=C\CC | -0.0938% |  |
| Cc1ncc([N+](=O)[O-])n1CC(O)CCl (stereo not given) | 2.33% [at 35.3 µM] |  |
| CCOC(=O)C(C)(C)C | -0.869% |  |
| CCC(CO)CO | 4.9% |  |
| COC(=O)CCC(=O)O | 15.2% |  |
| CN=C(NC#N)NCCSCc1csc(N=C(N)N)n1 | 0.959% [at 35.3 µM] |  |
| Nc1nc(=O)n([C@@H]2O[C@H](CO)[C@@H](O)[C@@H]2F)cc1I | -1.49% [at 35.3 µM] |  |
| O=c1cc(O)c(Cl)c[nH]1 | 0.871% [at 35.3 µM] |  |
| CCC1COC(=O)O1 (stereo not given) | 1.62% |  |
| O=C(O)c1ccccc1C(=O)OCc1ccccc1 | 4.19% |  |
| CCCCCCCCCCCCCCCCCCN(C)C | 0.073% [at 35.3 µM] |  |
| CC(=O)OC(C)(C)Cc1ccccc1 | 1.13% |  |
| CCS(=O)(=O)CCn1c([N+](=O)[O-])cnc1C | 2.45% [at 35.3 µM] |  |
| O=C(O)C(=O)Nc1cccc(-c2nn[nH]n2)c1 | 0.516% [at 35.3 µM] |  |
| O=C(c1ccc2c(c1)C(=O)OC2=O)c1ccc2c(c1)C(=O)OC2=O | 5.45% |  |
| C[CH2][Ge]([Cl])([CH2]C)[CH2]C | 1.7% |  |
| CCN(CC)C(=O)C1CN2CCc3cc(OC)c(OC)cc3C2CC1OC(C)=O (stereo not given) | -4.38% [at 35.3 µM] |  |
| CC1CCC(C(C)(C)S)C(=O)C1 (stereo not given) |  | 3.89 µM (active) |
| NC(Cc1c[nH]c2ccccc12)C(=O)O (stereo not given) | 10.1% [at 35.3 µM] |  |
